# Source: PubChem BioAssay (National Center for Advancing Translational Sciences (NCATS))
# Sampled rows, rich in hits. Any-hit rate of the full collection: about 19%.
# DT40 TDP1 CPT: DT40-hTDP1 cell growth loss with CPT. chicken DT40 Tdp1-/-;hTDP1 cells + 20 nM CPT, ATP luminescence, 48 h. Potency, µM (doses to about 46.2 µM), without a hit: at the top dose activity change, negative = growth inhibition, usual class: inhibitors. 420,000 tested, 12% active. AID 686979; further: potency means the concentration at half of the fitted maximal effect; nearly all actives have a fitted effect of over 55% in size
#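 Chicken DT40 Tdp1-/- cells stably complemented with human TDP1 were seeded at 400 cells/well in medium containing 20 nM camptothecin, exposed to pin-transferred compounds, and grown at 37 °C for at least 48 hr. Viability was read as ATP luminescence.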
# HT1080 IDH1KD tx: kills HT-1080 cells with IDH1 knockdown | HT-1080 IDH1 knockdown viability, ATP luminescence, 48 h | Potency, µM (titrated, usually from 46.1 µM), inactives show top-dose activity, negative = toxicity, usual class: cytotoxic | 360,000 tested, 2% active | AID 686971;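 further: potency means the concentration at half of the fitted maximal effect; 0% = DMSO wells and -100% = cell-free medium wells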
#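 CellTiter-Glo luminescence after 48 h compound exposure at 37 degrees C of IDH1-knockdown HT-1080 cells in 5% FBS RPMI. %Activity scaled between DMSO wells and cell-free media wells, with curves fitted and assigned curve classes.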
# ELG1 DNA repair: ELG1-dependent DNA repair inhibition | 330,000 tested, 2.3% active | HEK293T ELG1-luciferase reporter, luminescence, 16 h; DNA damage induced by 5-fluorouridine | Potency, µM (titrated, usually from 46.1 µM), for inactives: at the top dose activity change, negative = inhibition, most hits filed as inhibitors; further: potency means the concentration at half of the fitted maximal effect; nearly all actives have a fitted effect of over 55% in size
#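 Reporter activity after DNA damage by 5-fluorouridine is monitored. Compound-treated cells incubate 16 hr at 37 °C, then ONE-Glo is added for 30 min before luminescence reading.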
# HT1080NT lethal: kills 2HG-producing HT-1080-NT fibrosarcoma cells | HT-1080-NT fibrosarcoma viability, CellTiter-Glo ATP luminescence, 48 h | 360,000 tested, 1.6% active | Potency, µM (doses to about 46.1 µM), for inactives: at the top dose activity, negative = less viability, usual class: cytotoxic;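 further: NT is the 2HG producing partner of a matched IDH1 knockdown line; potency means the concentration at half of the fitted maximal effect; 0% = DMSO-treated cells and -100% = media-only wells without cells; nearly all actives have a fitted effect of over 55% in size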
#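 Fibrosarcoma NT cells, 750 per well in 5% FBS RPMI, were exposed to compound for 48 hours. Viability: CellTiter-Glo luminescence.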
# IL-1B inflam inh: inflammasome signaling inhibition, IL-1 beta readout | THP-1 LPS/ATP IL-1B secretion, AlphaLISA, 16 h; stronger effect = lower value | 360,000 tested, 4.7% active | activity change, % at 57.5 µM | AID 743279; in the data active means activity change below about -50%; inconclusive means mostly about -30% to -49%
#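 THP-1 cells pretreated 1 hr with compounds (up to 57.5 uM final), then stimulated with LPS (250 ng/mL final) plus ATP (1.25 mM final); secreted IL-1B measured by AlphaLISA after 16 hr, decreased signal indicating inhibition.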
# TDP1 cell noCPT: qHTS for Inhibitors of human tyrosyl-DNA phosphodiesterase 1 (TDP1): qHTS in cells in absence of CPT | DT40 Tdp1-/- hTDP1 cells, no CPT, ATP luminescence, 48 h | Potency, µM (doses to about 46.2 µM), without a hit: at the highest dose activity change, negative = growth inhibition, most hits filed as inhibitors | 420,000 tested, 15% active; further: potency means the concentration at half of the fitted maximal effect; nearly all actives have a fitted effect of over 55% in size
#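 DT40 Tdp1-/-;hTDP1 cells, no CPT (DMSO vehicle only), 400 cells/well; compounds pin-transferred; ≥48 hr, 37 °C; CellTiter-Glo 30 min RT dark, luminescence read.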
# The depositor's hits bear a star; ? = inconclusive; / = not tested or not shown; [ ] = remark or other dose. Unless noted, the call rests on the fitted dose curve; in most records, active means well fitted curve in the direction sought with a large enough effect; inconclusive means small, poorly fitted or top-dose-only effect, or another doubt; inactive means no such curve, though single readings can be large; an effect the other way counts as inactive or inconclusive. Unless noted, on the % scale 0 is the no-effect control and ±100 the full control effect.
SMILES,DT40 TDP1 CPT,HT1080 IDH1KD tx,ELG1 DNA repair,HT1080NT lethal,IL-1B inflam inh,TDP1 cell noCPT
CC(NC(=O)c1ccc(OC2CCN(Cc3ccccn3)CC2)cc1)c1ccccc1 (stereo not drawn),?,-10%,17%,-1%,-17,18µM*
CCOCCCNC(=O)C1CCN(c2nc3ccc(Cl)cc3[nH]2)CC1,-19%,/,/,/,/,-10%
CCOC(=O)CSc1nc2sc3c(c2c(=O)n1-c1ccc(OC)cc1)CC(C(C)C)OC3 (stereo not drawn),-2%,/,/,/,/,-19%
CCOc1cc(S(=O)(=O)NC2CCCCCC2)ccc1F,21µM*,-22%,?,-15%,37,?
COc1cc(O)c(NC(C)=O)c2nonc12,-15%,-2%[9.24 µM],1%,0%,9,-16%
CCCc1cc(CNC(=O)C2CCC(=O)N(Cc3ccccc3OC)C2)on1 (stereo not drawn),-2%,18%,10%,11%,21,1%
O=C(CSc1n[nH]c(=O)n1C1CC1)Nc1cc(Cl)ccc1Oc1ccccc1,16µM*,-19%,?,-22%,-15,15µM*
COc1cccc(COC(=O)C(Cc2ccccc2)NC(=O)c2ccco2)c1 (stereo not drawn),0%,-1%,/,9%,16,6%
COc1ccc(CCNC(=O)c2ccc3c(c2)c(C)c(C)n3Cc2ccccc2)c(OC)c1OC,23µM*,/,/,/,/,?
CC1=C(C(=O)OCc2ccccc2)C(c2cccc([N+](=O)[O-])c2)NC(=O)N1 (stereo not drawn),?,-1%,-23%,7%,-2,18µM*
COc1ccc2cc3cc(C(=O)NCCc4ccccc4)sc3nc2c1Cl,12µM*,/,/,/,/,16µM*
CCC(C)N(C(=O)CSc1nc(C)c(C)c(C)c1C#N)C1CCS(=O)(=O)C1 (stereo not drawn),-6%,-17%,5%,-11%,-5,21µM*
CCn1cnc2c1c(=O)n(CC(=O)Nc1ccc(C(N)=O)cc1)c(=O)n2Cc1ccccc1,-3%,7%,6.5µM*,9%,0,-13%
Cc1ccc2nc(-c3ccccc3)c(Cc3ccccc3C(F)(F)F)n2c1,16µM*,?,/,?,-13,?
Cc1cc(C)c2cc(C(=O)Nc3ccc(C)c(F)c3)[nH]c2c1,?,-12%,2%,-5%,-3,4%
CCN(CC(=O)N1CCCC1)S(=O)(=O)c1ccc2ccccc2c1,-24%,-5%,-1%,-11%,-15,-14%
COc1ccc(Oc2ncc3nc(CCc4ccccc4)c(=O)n(CCC#N)c3n2)cc1,?,/,/,/,/,23µM*
OCCNCCCOc1cc(Cl)ccc1Cl,?,-18%,?,?,-2,18µM*
COc1ccc(NC(=O)O/N=C/c2ccc(Br)cc2)cc1,3%,-9%,16%,-3%,-13,-18%
COc1cc(-c2ccc(NC(C)=O)c(OC)c2)ccc1NC(C)=O,-1%,-12%,0%,-20%,-3,-2%
Cc1cccc(N2CCN(CCCNc3ncnc4onc(-c5ccc(F)cc5)c34)CC2C)c1 (stereo not drawn),?,/,/,/,/,21µM*
O=S(=O)(Nc1ccc(NS(=O)(=O)c2ccccc2)cc1)c1ccccc1,-15%,-2%,/,-6%,-19,?
O=C(CSc1nnc(CNC(=O)c2c(F)cccc2F)o1)NCc1ccco1,12%,0%,6%,2%,0,1%
CC(C)C[C@@H]1CC2=C(C(=O)OC(C)(C)O2)[C@H](CCc2ccccc2)O1,?,0%,/,-24%,63,?
O=C(c1cn(-c2ccccc2)nc1-c1cccnc1)N1CCN(S(=O)(=O)c2cccc(F)c2)CC1,-24%,-4%,?,-1%,-9,?
SMILES,DT40 TDP1 CPT,HT1080 IDH1KD tx,ELG1 DNA repair,HT1080NT lethal,IL-1B inflam inh,TDP1 cell noCPT
CCOC(=O)C1(Cc2cccc(OC)c2)CCN(Cc2ccccc2OC)CC1,-25%,?,?,?,-5,?
CC(=O)Nc1cc(-c2ccc(F)cc2)cn2c(-c3ccc(F)c(Cl)c3)cnc12,?,?,/,?,-13,23µM*
CCc1ccc(C(O)(CNCc2ccccc2)c2ccccc2)cc1 (stereo not drawn),23µM*,-1%,-7%,-12%,-10,21µM*
Cc1cc(=O)[nH]c2ccc(O)cc12,0.35µM*,/,/,/,/,-1%
Cc1c(Cc2ccccc2)sc(NC(=O)C(C)(C)C)c1C(N)=O,16µM*,1%,-7%,-9%,0,29µM*
CC12CC(NC(=O)N1c1cccc(C(=O)NCc3ccc4c(c3)OCO4)c1)c1cc(Cl)ccc1O2 (stereo not drawn),18µM*,?,?,?,?,18µM*
COc1cc(NC(=O)CC(C)n2nc(C)cc2C)cc(OC)c1 (stereo not drawn),-2%,/,/,/,/,-29%
O=C(CCN1C(=O)/C(=C/c2ccc(F)cc2)SC1=S)NC1CCS(=O)(=O)C1 (stereo not drawn),-7%,-10%,1%,0%,-2,-10%
CCc1nnc(NC(=O)CSc2nc3c(c(=O)n2C)SC(C)C3)s1 (stereo not drawn),?,-1%,10%,-8%,23,21µM*
COCCNC(=O)C1(C)CCN(C(=O)c2cccc(C)c2C)C1 (stereo not drawn),?,14%,/,?,12,-3%
CCN(CC)Cc1c(C(=O)N/N=C(\C)c2ccncc2)nnn1-c1nonc1N,1%,15%,0%,20%,37,-9%
CC1(C)c2ssc(=S)c2-c2ccccc2N1C(=O)CSC1=NCCS1,?,-11%,-4%,3%,?,?
Cc1cc(NCCCCCCCNc2cc(C)nc3cc([N+](=O)[O-])ccc23)c2ccc([N+](=O)[O-])cc2n1,1.6µM*,?,/,?,-103*,1.3µM*
COc1ccc(CCNC(=O)CSc2cn(CCNC(=O)c3ccc(OC)c(OC)c3)c3ccccc23)cc1OC,?,/,/,/,/,23µM*
Oc1c(C=Nc2ccccc2Cl)[nH]c2ccccc12,-20%,5%,?,-1%,16,-6%
O=C(Cn1cnc([N+](=O)[O-])n1)N/N=C/c1ccccc1O,16µM*,?,-23%,?,166,16µM*
